Laboratory results from PubChem BioAssay (NCATS).
Several values for one entry are separate records, joined by “and”; a condition that tells them apart may be missing. Identical values can stand only once. Results filed as inconclusive are left out. A call without a number means that no potency is given here. Activity calls are given as the source filed them. Unless noted, calls follow the shape of the dose curve; as a rule, active = well fitted curve in the direction sought with a large enough effect; inconclusive = small, poorly fitted or top-dose-only effect, or another doubt; inactive = no such curve, though single readings can be large; an effect the other way counts as inactive or inconclusive.

How the values were obtained:
[1] = NS1 protein of Zika virus - qHTS assay to identify small molecule inhibitors in human HEK 293 cells (AID 1347053); also: nearly all actives have a fitted effect of over 55% in size; also: potency is read from the fitted curve at half-maximal effect
How it was run: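 TR-FRET signal from two anti-ZIKV NS1 antibodies quantified NS1 in HEK 293 cells 24 h after MR766 infection at MOI = 0.5; compounds were added 1 h before virus. Uninfected cells and infected cells defined the NS1 normalization range.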

[2] = qHTS of pediatric cancer cell lines to identify multiple opportunities for drug repurposing: Primary screen for TC32 cells (AID 1347089); also: nearly all actives have a fitted effect of over 60% in size; also: potency is read from the fitted curve at half-maximal effect
How it was run: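 In the primary qHTS, MIPE compounds were tested at 11 concentrations (0.78 nM to 46 µM) and NPC compounds at 8 (0.59 nM to 46 µM) on TC32 cells for 48 h. CellTiter-Glo luminescence gave viability.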

[3] = qHTS of pediatric cancer cell lines to identify multiple opportunities for drug repurposing: Primary screen for SJ-GBM2 cells (AID 1347091); also: potency is read from the fitted curve at half-maximal effect
How it was run: (§1)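 Viability measured as metabolically active cells via CellTiter-Glo luminescence following 48 hours of compound exposure, 11-point dilutions in confirmatory testing. 500-1,000 cells/well plated 5 hours before dosing; controls were DMSO and 2.3 µM bortezomib.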

[4] = qHTS of pediatric cancer cell lines to identify multiple opportunities for drug repurposing: Primary screen for DAOY cells (AID 1347090); also: nearly all actives have a fitted effect of over 55% in size; also: potency is read from the fitted curve at half-maximal effect
How it was run: as §1

[5] = biological target: T1, Tyrosine-protein phosphatase non-receptor type substrate 1 (Homo sapiens) + Leukocyte surface antigen CD47 (Homo sapiens) (UniProt P78324+Q08722); assay: CD47-SIRPalpha protein protein interaction - LANCE assay qHTS validation (AID 1347057; active = well fitted curve in the direction sought with a large enough effect in the signal ratio, with a control signal flat, not every such curve was filed as active; the % refers to the signal ratio; also: series mostly up to about 38 µM)
How it was run: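 Inhibition of soluble CD47/SIRPalpha ectodomain association by titrated compounds, measured as 665/615 nm time-resolved FRET ratio after sequential 30 min room-temperature incubations.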

[6] = biological target: T1, Tyrosine-protein phosphatase non-receptor type substrate 1 (Homo sapiens) + Leukocyte surface antigen CD47 (Homo sapiens); assay: CD47-SIRPalpha protein protein interaction - HTRF assay qHTS validation (AID 1347058; active = well fitted curve in the direction sought with a large enough effect in the signal ratio, not every such curve was filed as active; the % refers to the signal ratio; also: series mostly up to about 38 µM)
How it was run: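 Soluble extracellular domains (6His-CD47, Avi-tag-biotinylated SIRPalpha) in PBS pH 7.4 with 0.05% IGEPAL CA-630. Compounds were preincubated 30 min at RT with CD47 and anti-His-Eu, then SIRPalpha and SAV-XL665 were added. TR-FRET 665/615 ratio.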

[7] = biological target: Parathyroid hormone/parathyroid hormone-related peptide receptor (Homo sapiens) (UniProt Q03431); assay: qHTS for PTHR1 Agonists: Optimization Screen against the NCGC LOPAC library (AID 1347079);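 also: GloSensor cAMP luminescence in HEK-293 GP2 cells expressing human PTHR1 with IBMX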
How it was run: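 Signal increase flags agonism. GP2 cells, derived from HEK-293, express human PTHR1 and a GloSensor cAMP construct.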

T1 sequence (P78324 whole entry, looked up, the tested form may be a part): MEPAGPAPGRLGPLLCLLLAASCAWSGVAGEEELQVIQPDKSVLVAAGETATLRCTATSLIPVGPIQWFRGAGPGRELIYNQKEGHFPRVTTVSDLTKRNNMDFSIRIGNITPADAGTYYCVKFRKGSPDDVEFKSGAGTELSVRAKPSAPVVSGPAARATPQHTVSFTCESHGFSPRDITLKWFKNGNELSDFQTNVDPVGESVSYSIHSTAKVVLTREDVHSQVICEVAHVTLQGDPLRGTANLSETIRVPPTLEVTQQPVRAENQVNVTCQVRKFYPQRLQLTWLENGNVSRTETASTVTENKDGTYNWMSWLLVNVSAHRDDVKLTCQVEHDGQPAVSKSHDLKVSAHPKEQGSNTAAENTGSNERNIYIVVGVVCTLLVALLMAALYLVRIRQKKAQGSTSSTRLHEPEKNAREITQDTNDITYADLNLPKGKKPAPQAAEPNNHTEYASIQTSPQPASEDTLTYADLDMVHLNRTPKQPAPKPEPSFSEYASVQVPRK
T1 sequence (Q08722 whole entry, looked up, the tested form may be a part): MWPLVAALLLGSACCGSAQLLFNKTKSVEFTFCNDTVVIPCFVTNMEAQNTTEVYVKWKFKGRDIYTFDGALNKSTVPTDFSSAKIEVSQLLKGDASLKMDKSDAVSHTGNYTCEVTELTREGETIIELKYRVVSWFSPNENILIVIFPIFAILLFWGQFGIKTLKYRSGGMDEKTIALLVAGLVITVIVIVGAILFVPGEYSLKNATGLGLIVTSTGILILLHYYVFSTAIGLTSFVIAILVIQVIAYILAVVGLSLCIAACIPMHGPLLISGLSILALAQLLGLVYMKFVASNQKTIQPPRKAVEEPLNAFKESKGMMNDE
Chain of Parathyroid hormone/parathyroid hormone-related peptide receptor (Homo sapiens) (Q03431 whole entry, looked up): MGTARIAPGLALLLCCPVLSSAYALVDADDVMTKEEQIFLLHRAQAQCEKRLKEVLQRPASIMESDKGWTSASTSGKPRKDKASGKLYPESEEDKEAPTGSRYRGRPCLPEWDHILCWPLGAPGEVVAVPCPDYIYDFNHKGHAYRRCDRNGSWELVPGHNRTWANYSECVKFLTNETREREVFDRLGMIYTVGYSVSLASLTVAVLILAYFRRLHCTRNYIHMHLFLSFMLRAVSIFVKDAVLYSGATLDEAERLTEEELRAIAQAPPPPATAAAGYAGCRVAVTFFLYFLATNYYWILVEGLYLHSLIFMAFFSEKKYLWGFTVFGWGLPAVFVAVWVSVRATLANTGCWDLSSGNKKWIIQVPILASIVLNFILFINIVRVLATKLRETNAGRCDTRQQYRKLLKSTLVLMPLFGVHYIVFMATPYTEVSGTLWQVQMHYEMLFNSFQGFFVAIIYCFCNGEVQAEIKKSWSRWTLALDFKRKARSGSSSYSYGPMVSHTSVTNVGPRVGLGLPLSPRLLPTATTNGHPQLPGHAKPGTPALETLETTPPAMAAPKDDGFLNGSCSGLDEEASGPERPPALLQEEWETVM

Compound: COc1ccc([C@@H]2CC(=O)c3c(O)cc(O[C@@H]4O[C@H](CO[C@@H]5O[C@@H](C)[C@H](O)[C@@H](O)[C@@H]5O)[C@@H](O)[C@H](O)[C@@H]4O)cc3O2)cc1O
- Potency [1]: inactive
- Potency [2]: inactive
- Potency [3]: inactive

Compound: N#Cc1ccc(C(c2ccc(C#N)cc2)n2cncn2)cc1
- Potency [1]: inactive
- Potency [2]: inactive
- Potency [3]: inactive

Compound: CNC(=O)c1ccccc1Sc1ccc2c(/C=C/c3ccccn3)n[nH]c2c1
- Potency [3]: 5.31 µM (active)

Compound: CCOc1cc(C(=O)Nc2ccc(Cl)c(-c3nc4ccccc4[nH]3)c2)cc(OCC)c1OCC
- Potency [1]: inactive
- Potency [2]: inactive
- Potency [3]: inactive

Compound: COc1ccc2c3n(c(=NC(=O)c4cccnc4)nc2c1OC)CCN3
- Potency [1]: inactive
- Potency [4]: 1.87 µM (active)
- Potency [3]: 18.7 µM (active)

Compound: CCCCCCCc1ccc(CCc2cccc(O)c2C(=O)O)cc1
- Potency [2]: inactive

Compound: Cc1cc(Nc2nc(N[C@@H](C)c3ncc(F)cn3)ncc2Cl)n[nH]1
- Potency [1]: inactive
- Potency [4]: 2.96 µM (active)
- Potency [3]: 23.5 µM (active)

Compound: CCc1cc(Nc2nccc(-c3c(-c4ccc(OC)c(C(=O)Nc5c(F)cccc5F)c4)nc4ccccn34)n2)c(OC)cc1N1CCC(N2CCN(S(C)(=O)=O)CC2)CC1
- Potency [1]: 26.4 µM (active)
- Potency [2]: inactive
- Potency [3]: inactive

Compound: COc1cc(Nc2ncc3c(n2)-c2ccc(Cl)cc2C(c2c(F)cccc2OC)=NC3)ccc1C(=O)O
- Potency [1]: inactive
- Potency [2]: 0.186 µM (active)
- Potency [3]: 0.0209 µM (active)

Compound: Cc1cc2c(C(C)C)c(O)c(O)c(C=O)c2c(O)c1-c1c(C)cc2c(C(C)C)c(O)c(O)c(C=O)c2c1O
- outcome [5]: inactive
- outcome [6]: inactive
- outcome [7]: inactive
- Potency [2]: inactive
- Potency [4]: 21.1 µM (active) and 14.8 µM (active)

Compound: CO[C@@H]1[C@H](N(C)C(=O)c2ccccc2)C[C@H]2O[C@]1(C)n1c3ccccc3c3c4c(c5c6ccccc6n2c5c31)C(=O)NC4
- Potency [3]: 0.833 µM (active)

Compound: Cc1cc2c(F)c(Oc3ncnn4cc(OC[C@@H](C)O)c(C)c34)ccc2[nH]1
- Potency [1]: 0.935 µM (active)
- Potency [3]: 10.5 µM (active)

Compound: COc1ccc(C2=N[C@H](c3ccc(Cl)cc3)[C@H](c3ccc(Cl)cc3)N2C(=O)N2CCNC(=O)C2)c(OC(C)C)c1
- Potency [2]: inactive
- Potency [4]: 23.5 µM (active)
- Potency [3]: 14.8 µM (active)

Compound: Cc1c(CN2CCN(C(=O)C(C)C)CC2)sc2c(N3CCOCC3)nc(-c3cnc(N)nc3)nc12
- Potency [2]: 0.466 µM (active)
- Potency [3]: 0.132 µM (active)

Compound: COc1cc2nccc(Oc3ccc(NC(=O)NC4CC4)c(Cl)c3)c2cc1C(N)=O
- Potency [4]: 4.69 µM (active)

Compound: COc1cccc2cc(-c3nc(C4CCC(C(=O)O)CC4)n4ncnc(N)c34)[nH]c12 (stereo not given)
- Potency [1]: inactive
- Potency [3]: 0.935 µM (active)

Compound: Nc1cccc(S(=O)(=O)N2CCCN(S(=O)(=O)c3ccc4c(c3)OCCO4)CC2)c1
- Potency [2]: inactive
- Potency [4]: inactive

Compound: Cc1ccc(-n2nc(C(C)(C)C)cc2NC(=O)Nc2ccc(OCCN3CCOCC3)c3ccccc23)cc1
- Potency [1]: inactive
- Potency [2]: inactive
- Potency [3]: inactive

Compound: CCn1c(-c2nonc2N)nc2c(C#CC(C)(C)O)ncc(OC[C@H]3CCCNC3)c21
- Potency [1]: inactive
- Potency [3]: 23.5 µM (active)

Compound: COc1ccc(-c2ccc3c(N4CCOC[C@H]4C)nc(N4CCOC[C@H]4C)nc3n2)cc1CO
- Potency [2]: 0.165 µM (active)

Compound: COCC(=O)NCC=Cc1ccc2ncnc(Nc3ccc(Oc4ccc(C)nc4)c(C)c3)c2c1
- Potency [2]: inactive

Compound: O=C(C1CC1)N1CC[C@@H](Cn2c(-c3ccc(-c4ccc5occc5c4)cc3)nc3cnccc32)C1
- Potency [2]: inactive
- Potency [3]: 8.33 µM (active)

Compound: Cc1n[nH]c(C)c1Cc1sc2c(c1C(=O)N1C[C@H](O)CO1)c(=O)n(C)c(=O)n2CC(C)C
- Potency [1]: inactive
- Potency [4]: inactive
- Potency [3]: inactive

Compound: Cc1ccccc1C(C(=O)NC1CCCC1)N(C(=O)Cn1cnc2ccccc21)c1cccc(F)c1 (stereo not given)
- Potency [2]: inactive
- Potency [3]: inactive

Compound: O=C(Nc1ccc(F)c(C(F)(F)F)c1)Nc1nnc(-c2ccncc2)s1
- Potency [1]: inactive
- Potency [2]: inactive
- Potency [3]: inactive

Compound: O=C(Nc1cccnc1)N1CCC(Cc2cccc(Oc3ccc(C(F)(F)F)cn3)c2)CC1
- Potency [2]: inactive

Compound: CC(C)(N)C(=O)N[C@H](COCc1ccccc1)C(=O)N1CCC2(CC1)CN(S(C)(=O)=O)c1ccccc12
- Potency [2]: inactive
